Values without a mark were called inactive. For some of these results: Measured potencies and affinities stand elsewhere. Calls of active or inactive are those of the source. Unless noted, no rule for the calls is given here.
Experiments:
[1] = antimalarial activity against Dd2 strain (AID 2302;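 active = growth inhibition above 50% at the single 2 µM test dose, taken to imply half-maximal potency below 2 µM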;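 also: 0% = DMSO untreated growth and 100% = chloroquine plus artemisinin killed control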); settings: P. falciparum Dd2 in RBCs, LDH growth readout, 72 h; at 2 µM; hits give high values
[2] = HepG2 cytotoxicity, primary screen, cytotoxicity control for P. falciparum antimalarial project, cell-based, ATP luminescence (AID 2303;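 active = inhibition above 50%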;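 also: 0% = DMSO wells and 100% = digitonin-killed cells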); settings: HepG2 viability, 24-48 h, at 10 µM, hits give high values
[3] = molecular target: L-lactate dehydrogenase (Plasmodium falciparum (isolate CDC / Honduras)) (UniProt Q27743); assay: PfLDH activity inhibition – cell lysate, 3D7 strain, counter-screen for P. falciparum growth inhibition project (AID 2304);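 also: 0% = vehicle and 100% = reference inhibitor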; settings: P. falciparum 3D7 crude extract, LDH APAD/NBT absorbance; at 2 µM; hits give high values
[4] = inhibition of 3D7 malaria parasite growth – strain 3D7 (AID 2306);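 also: 0% = DMSO wells and 100% = chloroquine plus artemisinin control wells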; settings: P. falciparum 3D7 erythrocytic growth, LDH absorbance, 72 h; at 2 µM; hits give high values
[5] = molecular target: Calcium-dependent protein kinase 1 (Plasmodium falciparum (isolate 3D7)) (UniProt P62344); assay: PfCDPK1 kinase inhibitors, biochemical, TCAMS library (AID 1159585; cut-off not given, nearly all actives have IC50 up to about 0.98 µM;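 also: inhibitors leave more ATP so luminescence rises with inhibition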); settings: recombinant PfCDPK1, Kinase-Glo ATP depletion luminescence
[6] = molecular target: Plasmodium falciparum protein kinase 6 (PK6, PF3D7_1337100) (UniProt Q8IDW1); assay: PfPK6 kinase inhibitors, biochemical, TCAMS library (AID 1159586); settings: recombinant PfPK6, Kinase-Glo ATP depletion luminescence
[7] = molecular target: Protein kinase 7 (PK7), Plasmodium falciparum 3D7 (PF3D7_0213400) (UniProt Q7YTF7); assay: inhibition of Plasmodium PK7 catalytic activity – biochemical, TCAMS antimalarial set, Kinase-Glo luminescence (AID 1159587); settings: recombinant PfPK7, Kinase-Glo ATP depletion luminescence
[8] = molecular target: Calcium-dependent protein kinase 4 (Plasmodium falciparum (isolate 3D7)) (UniProt Q8IBS5); assay: PfCDPK4 kinase inhibitors, biochemical, TCAMS library (AID 1159588; cut-off not given, nearly all actives have IC50 up to about 0.91 µM); settings: recombinant PfCDPK4, Kinase-Glo ATP depletion luminescence
Calcium-dependent protein kinase 4 (Plasmodium falciparum (isolate 3D7)), sequence (Q8IBS5 whole entry, looked up): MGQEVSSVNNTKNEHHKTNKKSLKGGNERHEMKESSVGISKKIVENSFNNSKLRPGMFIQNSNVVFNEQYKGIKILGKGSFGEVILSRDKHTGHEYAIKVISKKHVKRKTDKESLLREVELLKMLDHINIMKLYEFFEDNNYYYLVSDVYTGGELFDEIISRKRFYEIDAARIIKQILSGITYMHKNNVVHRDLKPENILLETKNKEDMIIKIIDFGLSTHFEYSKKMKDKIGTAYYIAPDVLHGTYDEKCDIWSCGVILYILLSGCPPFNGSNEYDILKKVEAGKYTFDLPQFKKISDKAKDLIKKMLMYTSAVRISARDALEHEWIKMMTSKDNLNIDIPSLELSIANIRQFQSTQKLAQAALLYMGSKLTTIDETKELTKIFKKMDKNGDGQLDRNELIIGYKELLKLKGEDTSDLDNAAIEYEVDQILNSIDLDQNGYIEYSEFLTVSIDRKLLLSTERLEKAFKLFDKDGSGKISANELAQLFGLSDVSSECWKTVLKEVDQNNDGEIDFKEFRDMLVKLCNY

Plasmodium falciparum protein kinase 6 (PK6, PF3D7_1337100), sequence (Q8IDW1 1-305): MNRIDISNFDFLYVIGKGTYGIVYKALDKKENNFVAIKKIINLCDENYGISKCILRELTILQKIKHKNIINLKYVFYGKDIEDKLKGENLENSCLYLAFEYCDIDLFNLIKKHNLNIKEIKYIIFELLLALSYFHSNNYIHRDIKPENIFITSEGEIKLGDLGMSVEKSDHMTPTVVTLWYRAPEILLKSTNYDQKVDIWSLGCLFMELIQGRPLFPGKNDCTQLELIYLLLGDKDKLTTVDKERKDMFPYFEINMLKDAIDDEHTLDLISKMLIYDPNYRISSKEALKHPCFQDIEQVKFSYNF
Calcium-dependent protein kinase 1 (Plasmodium falciparum (isolate 3D7)), sequence (P62344 whole entry, looked up): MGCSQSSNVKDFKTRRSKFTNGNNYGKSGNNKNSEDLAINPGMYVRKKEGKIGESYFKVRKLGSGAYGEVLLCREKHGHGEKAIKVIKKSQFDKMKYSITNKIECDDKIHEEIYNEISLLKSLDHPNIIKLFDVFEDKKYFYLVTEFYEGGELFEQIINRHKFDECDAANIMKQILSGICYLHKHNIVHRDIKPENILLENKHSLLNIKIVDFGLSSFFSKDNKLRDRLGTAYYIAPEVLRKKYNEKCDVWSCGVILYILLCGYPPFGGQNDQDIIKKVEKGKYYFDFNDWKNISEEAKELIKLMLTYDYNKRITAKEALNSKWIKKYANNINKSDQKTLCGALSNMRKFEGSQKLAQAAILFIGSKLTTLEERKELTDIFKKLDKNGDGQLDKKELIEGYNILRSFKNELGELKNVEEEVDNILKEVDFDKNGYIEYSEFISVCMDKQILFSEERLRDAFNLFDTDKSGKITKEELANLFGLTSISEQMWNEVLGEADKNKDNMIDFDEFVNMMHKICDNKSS
Protein kinase 7 (PK7), Plasmodium falciparum 3D7 (PF3D7_0213400), sequence (Q7YTF7 1-343): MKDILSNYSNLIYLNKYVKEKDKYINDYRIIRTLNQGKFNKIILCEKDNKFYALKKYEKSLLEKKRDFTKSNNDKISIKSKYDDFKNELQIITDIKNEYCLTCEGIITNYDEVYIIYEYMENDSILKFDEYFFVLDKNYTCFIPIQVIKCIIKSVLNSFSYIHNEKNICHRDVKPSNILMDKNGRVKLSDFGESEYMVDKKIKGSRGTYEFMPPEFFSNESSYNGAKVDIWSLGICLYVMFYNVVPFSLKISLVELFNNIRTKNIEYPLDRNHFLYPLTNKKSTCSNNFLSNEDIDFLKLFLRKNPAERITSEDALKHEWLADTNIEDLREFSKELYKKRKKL
L-lactate dehydrogenase (Plasmodium falciparum (isolate CDC / Honduras)), sequence (Q27743 whole entry, looked up): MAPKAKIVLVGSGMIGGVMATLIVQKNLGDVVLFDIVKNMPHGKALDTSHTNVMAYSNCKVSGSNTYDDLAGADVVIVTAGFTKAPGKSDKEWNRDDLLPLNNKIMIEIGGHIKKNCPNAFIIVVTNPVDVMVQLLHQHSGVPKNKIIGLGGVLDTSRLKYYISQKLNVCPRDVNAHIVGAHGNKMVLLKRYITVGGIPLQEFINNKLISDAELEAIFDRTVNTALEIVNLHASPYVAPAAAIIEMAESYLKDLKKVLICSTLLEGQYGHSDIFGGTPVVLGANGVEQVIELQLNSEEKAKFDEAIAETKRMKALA

| Structure (SMILES) | growth inhibition [1] | inhibition [2] | inhibition [3] [%] | growth inhibition [4] | outcome [5] | outcome [6] | outcome [7] | outcome [8] |
| --- | --- | --- | --- | --- | --- | --- | --- | --- |
| c1ccc2cc3c(Nc4ccc(N5CCCCCC5)cc4)ccnc3cc2c1 | 76% (active) | 10% | 1 | 94% (active) | inactive | inactive | inactive | inactive |
| CCOc1cc(CNCCCCCCNCc2cc(OCC)c(OCC)c3ccccc23)c2ccccc2c1OCC | 99% (active) | 100% (active) | 2 | 101% (active) | inactive | inactive | inactive | inactive |
| CCOc1cc(Cc2cnc(N)nc2N)cc(OCC)c1-n1cccc1 | -1% | -1% | -2 | 98% (active) | inactive | inactive | inactive | inactive |
| O=C(NC1CCN(c2ccnc3cc(Cl)ccc23)C1)c1cccc(F)c1 (stereo not given) | 98% (active) | 30% | 1 | 95% (active) | inactive | inactive | inactive | inactive |
| COc1cccc(N(CCCN2C(=O)c3cccc4cccc(c34)C2=O)C(=O)c2ccccc2C)c1 | 70% (active) | 20% | -7 | 86% (active) | inactive | inactive | inactive | inactive |
| O[C@@H](c1ccc2ccccc2c1)[C@@H]1CN(CCc2ccccc2)CC[C@@]1(O)c1ccccc1 | 96% (active) | 1% | 1 | 99% (active) | inactive | inactive | inactive | inactive |
| CN1Cc2cc(NC(=O)/C=C/c3ccccc3Cl)ccc2C(C)(C)C1 | 96% (active) | 12% | -3 | 99% (active) | inactive | inactive | inactive | inactive |
| C#CCNCc1ccc(-c2cccc(-c3nc4c(C)cccc4[nH]3)c2)cc1 | 32% | -4% | 2 | 100% (active) | inactive | inactive | inactive | inactive |
| O=S(=O)(Nc1cccc(CCN2CCC(N3CCCCC3)CC2)c1)c1cccc2ccccc12 | 63% (active) | 23% | 2 | 99% (active) | inactive | inactive | inactive | inactive |
| Cc1cnc(Nc2cccnc2)nc1Nc1ccccc1C(=O)NC(C)C | 26% | 9% | 0 | 85% (active) | inactive | inactive | inactive | inactive |
| C[C@H](NC(=O)c1c(CN2CCC(N3CCCCC3=O)CC2)c(-c2cccs2)nc2ccccc12)C1CCCCC1 | 73% (active) | 8% | 2 | 91% (active) | inactive | inactive | inactive | inactive |
| COCCCNc1nc2cc(OC)c(OC)cc2c2nc(-c3ccccc3)nn12 | 97% (active) | 6% | -6 | 95% (active) | inactive | inactive | inactive | inactive |
| Cc1c(F)cc(C(=O)NC2CC2)cc1-c1ccc2c(cnn2S(=O)(=O)c2ccc(C#N)cc2)c1 | 92% (active) | 17% | 0 | 97% (active) | inactive | inactive | inactive | inactive |
| CCOC(=O)c1cn(CC)c2cc(N(C)CCc3ccc(OC)c(OC)c3)c(F)cc2c1=O | 96% (active) | 9% | 4 | 92% (active) | inactive | inactive | inactive | inactive |
| O=C(Cc1ccc(Cl)cc1)Nc1cc(Cl)ccc1Cn1cnc(N2CCNCC2)cc1=O | 2% | 9% | -4 | 97% (active) | inactive | inactive | inactive | inactive |
| CCc1c(C(=O)NC2CCC(N3CCC(c4ccccc4C)CC3)CC2)[nH]c2ccc(OC)cc12 (stereo not given) | 100% (active) | 78% (active) | -1 | 101% (active) | inactive | inactive | inactive | inactive |
| CCC(NC[C@@H](O)[C@H](Cc1ccccc1)NC(=O)c1cc(C2CCCC2)cc(N2CCCC2=O)c1)c1cccc(Cl)c1 (stereo not given in full) | 97% (active) | 7% | -8 | 100% (active) | inactive | inactive | inactive | inactive |
| Cc1ccc(NC(=O)c2ccc(N3CCN(c4ccncc4)CC3)cn2)cc1F | 77% (active) | 2% | 2 | 98% (active) | inactive | inactive | inactive | inactive |
| Cc1ccc2c(c1)NC[C@@]21CCN(C[C@@H](O)C2CCN(c3cc(C#N)ccn3)CC2)C[C@@H]1C | 79% (active) | 28% | -2 | 90% (active) | inactive | inactive | inactive | inactive |
| N=C(N)c1cccc(OCCCOc2cccc(NC(=O)Nc3ccc([N+](=O)[O-])cc3)c2)c1 | 22% | 16% | 3 | 98% (active) | inactive | inactive | inactive | inactive |
